Measured values: ChEMBL document CHEMBL4513216, “Probing the Open Global Health Chemical Diversity Library for Multistage-Active Starting Points for Next-Generation Antimalarials” (ACS Infect Dis, 2020)
Among all 69,000 compounds or so, about 8,600 (12%) showed an effect of 50% or more. The entries come from a sample that favours strong results as a whole.

test system: Plasmodium berghei; test: Screen against P. berghei liver stage (PbLuc), transformed with Luciferase, at 10uM; assay type: functional, HepG2; conditions: tested at 10 uM

Q: With `COCCN1CCC2(CC1)CC(CC(N)=O)c1ccc(F)cc12` (stereo not drawn) as the compound, how does the INHIBITION read?
A: Its INHIBITION is -8.85%.

Q: How did the INHIBITION turn out when `CC1(C(=O)NCCc2ccc(F)cc2)CCOCC1` was run?
A: The INHIBITION was 54%.

Q: With `Cc1ncsc1C(=O)N(C)Cc1ccccc1` as the compound, how does the INHIBITION read?
A: Its INHIBITION is -15.75%.

Q: `CC(=O)N1CCCC(c2nc(-c3ccccc3)c[nH]2)C1` (stereo not drawn) was tested. Which INHIBITION did it give?
A: Its INHIBITION is 16.6%.

Q: With `CCCc1cnc(C)nc1N1CCC2(CCCO2)CC1` as the compound, how does the INHIBITION read?
A: Its INHIBITION is 13.1%.

Q: How did the INHIBITION turn out when `COc1cc(C(=O)N2C[C@@H]3CC[C@H]2CN(Cc2cscn2)C3)ccn1` was run?
A: The INHIBITION was -16.3%.

Q: `Cc1cn2nc(N3CCCC3Cn3nc(C)nc3C)sc2n1` (stereo not drawn) was tested. Which INHIBITION did it give?
A: The INHIBITION was -39.7%.

Q: `Cc1cc(NC(=O)C(c2cccc(F)c2)N2CCOCC2)sn1` (stereo not drawn) was tested. Which INHIBITION did it give?
A: The INHIBITION was -22.8%.

Q: With `COc1ccc(Br)c(NC(=O)NCc2ncnn2C)c1` as the compound, how does the INHIBITION read?
A: The INHIBITION was 13.8%.

Q: How did the INHIBITION turn out when `CC(C)(CN)NS(=O)(=O)c1cccc(F)c1F` was run?
A: The INHIBITION was 19%.

Q: `COc1cccc(CNC(=O)N2CCN3CCNC(=O)C3C2)c1` (stereo not drawn) was tested. Which INHIBITION did it give?
A: The INHIBITION was 15.2%.

Q: With `c1cnc2[nH]c(C3CCCC3)c(CN3CCOCC3)c2c1` as the compound, how does the INHIBITION read?
A: The INHIBITION was 33.7%.

Q: How did the INHIBITION turn out when `Cc1cnn(CC(C)Nc2nc3ccccc3o2)c1` (stereo not drawn) was run?
A: Its INHIBITION is 21.8%.

Q: `Cc1nccn1-c1ccc(CN2CC3C[C@@H](O)CN3C[C@@H]2C)cc1` (stereo partly drawn) was tested. Which INHIBITION did it give?
A: The INHIBITION was -44.8%.

Q: `COc1cccc(CN2CCCCCC2c2sccc2C)c1O` (stereo not drawn) was tested. Which INHIBITION did it give?
A: The INHIBITION was 23.5%.

Q: For `CSc1nccc(NCc2cc3n(n2)CCCN(C(=O)C2CCC2)C3)n1`, which INHIBITION is on record?
A: Its INHIBITION is 15.9%.

Q: `CCc1ccc(C(C)NC(=O)CCc2nc(-c3nnc[nH]3)no2)cc1` (stereo not drawn) was tested. Which INHIBITION did it give?
A: The INHIBITION was 38.8%.

Q: With `O=C(c1cccc(CNCC=Cc2ccccc2)c1)N1CCCC1` as the compound, how does the INHIBITION read?
A: The INHIBITION was 58.5%.

Q: With `CCc1nc(CN2CCCC(N(C)CCc3cccs3)C2)no1` (stereo not drawn) as the compound, how does the INHIBITION read?
A: Its INHIBITION is 56.6%.

Q: How did the INHIBITION turn out when `CN1C(=N)NC(=O)/C1=C\c1ccc(-c2ccc(F)cc2)o1` was run?
A: Its INHIBITION is 19.3%.

Q: Which INHIBITION does the source give for `Fc1cnc(N2CCCn3cnc(COc4cccnc4)c3C2)nc1` here?
A: The INHIBITION was 4.68%.

Q: Which INHIBITION does the source give for `Cc1nc[nH]c1CN1CCn2nc(CN3Cc4ccccc4C3)cc2C1` here?
A: The INHIBITION was 22.8%.

Q: `O=C(N1CCCO1)[C@]12COC[C@H]1CN(Cc1nccs1)C2` was tested. Which INHIBITION did it give?
A: The INHIBITION was 7.24%.

Q: Which INHIBITION does the source give for `CCc1ccc(NC(=O)C2OC(c3cccs3)=NN2C(C)=O)cc1` (stereo not drawn) here?
A: Its INHIBITION is 52.1%.

Q: Which INHIBITION does the source give for `Cn1cc2c(n1)C(CNCC1CCOCC1)OCC2` (stereo not drawn) here?
A: The INHIBITION was -4.02%.

Q: With `COc1ccc(S(=O)(=O)N2CCC[C@@H]3CN(C(=O)C4CC4)C[C@@H]32)cc1` as the compound, how does the INHIBITION read?
A: Its INHIBITION is 54%.

Q: With `O=c1[nH]cc(Nc2ccccc2)c(=O)[nH]1` as the compound, how does the INHIBITION read?
A: Its INHIBITION is 43.8%.

Q: How did the INHIBITION turn out when `Cn1cnc(S(=O)(=O)N2C[C@H](OCC3CC3)[C@H]3OCCC[C@H]32)c1` was run?
A: Its INHIBITION is 40.8%.

Q: How did the INHIBITION turn out when `CS(=O)(=O)N1CCO[C@@H]2CN(C(=O)c3cccnc3)C[C@@H]2C1` was run?
A: The INHIBITION was 2.7%.

Q: For `COCC(=O)N1CCc2nc(C)nc(NC(C)C)c2CC1`, which INHIBITION is on record?
A: The INHIBITION was 35.8%.

Q: How did the INHIBITION turn out when `CN(Cc1nccn1CC(F)(F)F)C(=O)c1cccc(C#N)c1` was run?
A: The INHIBITION was 41.1%.

Q: `CN(Cc1cccnc1)C[C@@H]1OC[C@H]2CN(C(=O)C3CC3)CC[C@H]21` was tested. Which INHIBITION did it give?
A: The INHIBITION was 76.2%.

Q: With `Cn1cnc2c1CCN(Cc1noc(-c3ccccc3)n1)C2` as the compound, how does the INHIBITION read?
A: The INHIBITION was 43.7%.

Q: Which INHIBITION does the source give for `Cc1cnc(N2CCC3(CCN(CC4CCCC4)C3=O)CC2)nc1` here?
A: Its INHIBITION is -9.74%.

Q: For `CO[C@@H]1CCN(C(=O)Cc2ccc(F)cc2)[C@@H]1Cc1cccnc1`, which INHIBITION is on record?
A: Its INHIBITION is 55.4%.

Q: How did the INHIBITION turn out when `CCn1nc(C)c(NC(=O)CN2CC[C@@H](F)C2)c1C` was run?
A: Its INHIBITION is 24.5%.

Q: `CNc1nc2cn(CCc3ccc(Cl)cc3)c(=O)c-2c[nH]1` was tested. Which INHIBITION did it give?
A: The INHIBITION was -15.5%.

Q: `CS(=O)(=O)Nc1ccn(Cc2ccc(Br)cc2)n1` was tested. Which INHIBITION did it give?
A: The INHIBITION was 49.9%.

Q: Which INHIBITION does the source give for `CCn1c(C2CCN(C(=O)c3cc(CC(C)C)on3)CC2)nn(C)c1=O` here?
A: The INHIBITION was 21.8%.

Q: With `CC1CCC2(CC1)Nc1ccccc1CO2` (stereo not drawn) as the compound, how does the INHIBITION read?
A: The INHIBITION was 29.7%.

Q: How did the INHIBITION turn out when `COCCCN(Cc1cnc(-c2cccs2)nc1)C1CCN(C)CC1` was run?
A: Its INHIBITION is 13%.

Q: With `Cc1cc(C(=O)N2C[C@H](c3ccccc3)[C@@H](N)C2)c2ccc(F)cc2n1` as the compound, how does the INHIBITION read?
A: Its INHIBITION is 13%.

Q: For `N#Cc1ccc(N2CCCC3(CCN(c4cncnc4)C3=O)C2)nc1` (stereo not drawn), which INHIBITION is on record?
A: Its INHIBITION is 65.7%.

Q: With `COc1ccc(OC)c(C(O)CNC(=O)Nc2cccnc2OC)c1` (stereo not drawn) as the compound, how does the INHIBITION read?
A: Its INHIBITION is 17.4%.

Q: How did the INHIBITION turn out when `O=C(C1CCC1)N1CCC2(COCc3cnc(-c4cccnc4)nc32)C1` (stereo not drawn) was run?
A: Its INHIBITION is -40.4%.

Q: Which INHIBITION does the source give for `O=C(CO)N1CCCC(c2cc(C(F)(F)F)[nH]n2)C1` (stereo not drawn) here?
A: The INHIBITION was 6.26%.

Q: Which INHIBITION does the source give for `CC(C)C[C@H](NC(=O)Cc1csc(-c2cccc(Cl)c2)n1)C(=O)O` here?
A: The INHIBITION was 40.8%.

Q: How did the INHIBITION turn out when `CC(=O)c1cc(C(=O)N2CCC3(CC2)Nc2ccccc2NC3=O)cs1` was run?
A: Its INHIBITION is 20.3%.

Q: Which INHIBITION does the source give for `c1cc(NCc2cscn2)cc(OCCN2CCCCC2)c1` here?
A: The INHIBITION was 56.1%.

Q: `COc1ccc(OC)c(C(O)CNC(=O)Nc2ccc(F)cc2F)c1` (stereo not drawn) was tested. Which INHIBITION did it give?
A: The INHIBITION was -27%.

Q: Which INHIBITION does the source give for `CCC(=O)NCC(=O)NCC1(c2c(F)cccc2F)CCCC1` here?
A: Its INHIBITION is -3.59%.

Q: How did the INHIBITION turn out when `CC(=O)N1CCCN(C(=O)NCCCn2cncn2)CC1` was run?
A: Its INHIBITION is -10.895%.

Q: For `Cc1noc(C)c1CN1C[C@H]2CN(Cc3cccc(F)c3)C[C@H]2C1`, which INHIBITION is on record?
A: Its INHIBITION is 41.2%.

Q: `CC(C(=O)N1CCCN(Cc2cnn(C)c2)CC1)n1ccnc1` (stereo not drawn) was tested. Which INHIBITION did it give?
A: Its INHIBITION is 48.1%.

Q: For `N#Cc1ccc(NCC(=O)Nc2ncn(Cc3cccnc3)n2)cc1`, which INHIBITION is on record?
A: Its INHIBITION is 72.3%.

Q: Which INHIBITION does the source give for `O=c1[nH]c2c(c(=O)n1C1CCCCC1)CCC2NCCc1ccccc1` (stereo not drawn) here?
A: The INHIBITION was 37.9%.

Q: For `COc1ccccc1OC1CN(Cc2ccc(C(=O)O)cc2)C1`, which INHIBITION is on record?
A: Its INHIBITION is 14.3%.

Q: `CC(C)CS(=O)(=O)NC(=O)c1ccc2c(c1)ncn2C` was tested. Which INHIBITION did it give?
A: The INHIBITION was -57.9%.

Q: For `CCOCc1ncn2c1CN(S(=O)(=O)c1ccc(C)cc1)CC2`, which INHIBITION is on record?
A: Its INHIBITION is -51.9%.

Q: For `CN1CCN(C(=O)c2cccn2C)c2ccccc2C1`, which INHIBITION is on record?
A: Its INHIBITION is -39.2%.

Q: Which INHIBITION does the source give for `NC(=O)C1CCN(Cc2ccc(S(=O)(=O)N3CCCC3)o2)CC1` here?
A: The INHIBITION was 16.5%.

Q: With `CCC(=O)N1CCN(C(=O)Nc2ccc(Cl)cc2)[C@H]2CS(=O)(=O)C[C@H]21` as the compound, how does the INHIBITION read?
A: Its INHIBITION is 61%.

Q: How did the INHIBITION turn out when `Cc1nnc2n1CCN(C(=O)c1cn(-c3ccccc3)nn1)C2` was run?
A: Its INHIBITION is -53.6%.

Q: `CC(O)CN1CCC(CNCc2cccc(C(=O)N(C)C)c2)CC1` (stereo not drawn) was tested. Which INHIBITION did it give?
A: The INHIBITION was -38.7%.

Q: With `Cn1ncc2c(NCCn3cccc3)nc(C3CCCC3)nc21` as the compound, how does the INHIBITION read?
A: Its INHIBITION is 29.4%.

Q: How did the INHIBITION turn out when `CC(=O)N1CCCN(C(=O)Nc2ccccc2N2CCOC2=O)CC1` was run?
A: Its INHIBITION is 1.37%.

Q: Which INHIBITION does the source give for `CSc1cccc(CN(C)C(=O)Nc2nc(C)n(C)n2)c1` here?
A: The INHIBITION was 71.8%.

Q: How did the INHIBITION turn out when `O=C(NC[C@]1(O)CN(Cc2ccc(F)cc2)C[C@H]1O)c1ccccn1` was run?
A: The INHIBITION was 18.9%.
